This note sets out measurements from PubChem BioAssay (Tox21).

Several values for one entry are separate records, joined by “and”; a condition that tells them apart may be missing. Equal values may be shown once. Inconclusive results are not listed. A number with no mark means an inactive call. Activity calls are given as the source filed them. Calls follow the shape of the dose curve; as a rule, active = well fitted activation curve with a large enough effect in the repeat runs; inconclusive = weak or mixed curves; inactive = flat fitted curve, though single readings scatter. Starred links: 1 amine or outer side, 2 acyl side, 3 side chain; linkers in the order of their positions; H or OH if unused. Positions of bridges follow the written chain, without caps; N, C: chain ends. Non-standard residues stand in square brackets, D forms with d. Residues, ends and D or L forms follow the SMILES beside them. Chains are numbered I, II in the order given. Actinocin(9to1) = Cc1c2oc3c(C)ccc(C(=O)[*:1])c3nc-2c(C(=O)[*:2])c(N)c1=O; NMeV = CN[C@H](C(=O)O)C(C)C; Sar = CNCC(=O)O
% is scaled to controls: 0 for no effect and ±100 for the full control effect; potency is read from the fitted curve at half-maximal effect.

This assay is described as follows: A CellTox Green Cytotoxicity Assay to monitor cytotoxicity in HepG2 cells - 8 hour (AID 1224890). Also: nearly all actives have a fitted effect of over 45% in size. Particulars: CellTox Green fluorescence; series mostly up to 76.8 µM; cytotoxicity increase: at the top concentration. In a few lines:
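First, HepG2 cells (600/well) mixed with reagent were plated; second, after 5 h at 37 C they received compounds via pintool; third, fluorescence was measured at 0 h through 40 h at 8 h intervals.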
As to `CC(C)(C)NCC(O)c1cc(O)cc(O)c1` (stereo unspecified), the “cytotoxicity increase” value is -17.6% [at 35.3 µM]. As to `Cc1c2oc3c(C)ccc(C(=O)N[C@@H]4C(=O)N[C@H](C(C)C)C(=O)N5CCC[C@H]5C(=O)N(C)CC(=O)N(C)[C@@H](C(C)C)C(=O)O[C@@H]4C)c3nc-2c(C(=O)N[C@@H]2C(=O)N[C@H](C(C)C)C(=O)N3CCC[C@H]3C(=O)N(C)CC(=O)N(C)[C@@H](C(C)C)C(=O)O[C@@H]2C)c(N)c1=O` (I: T[dV]P[Sar][NMeV] / II: T[dV]P[Sar][NMeV]; ester I:1-I:C, II:1-II:C; linker I:N-II:N via Actinocin(9to1)), the Potency result was “inactive”. On to `C#CC(C)(CC)OC(=O)c1ccccc1C(=O)O` (stereo unspecified), for which the “cytotoxicity increase” value was 2.34% [at 35.3 µM]. For `CC(C)(C)NCC(O)COc1ccccc1OCC1CCCO1` (stereo unspecified), the “cytotoxicity increase” value is -0.192% [at 35.3 µM].

As to `COc1ccc(Cc2cnc(N)nc2N)cc1OC`, the “cytotoxicity increase” value is -17.3% [at 35.3 µM]. For `C=CS(=O)(=O)O`, the “cytotoxicity increase” value is -7.94%.

With `CC(=O)C1=C(C)[C@@H]2C[C@@]3(C1)[C@H](C)CC[C@H]3C2(C)C`, the Potency entry was “inactive”.

Regarding `O=S(=O)(O)c1ccc2nc(-c3ccccc3)[nH]c2c1`, the Potency result is “inactive”.

With `COC(c1ccccc1)(c1ccccc1)[C@H](Oc1nc(C)cc(C)n1)C(=O)O`, the “cytotoxicity increase” value is -20.9% [at 35.3 µM]. Consider `OCCN1CCNCC1`, for which the Potency result was “inactive”.

Turning to `CC(=O)CC(=O)Nc1ccc2[nH]c(=O)[nH]c2c1`, the “cytotoxicity increase” value was -14.7%.

Regarding `CCN(CC)C(=O)Nc1ccc(OCC(O)CNC(C)(C)C)c(C(C)=O)c1` (stereo unspecified), the “cytotoxicity increase” value is -12.9% [at 35.3 µM]. For `CCCOC(=O)c1cc(O)c(O)c(O)c1`, the Potency entry was “inactive”. For the molecule `CN1C(=O)c2ccc([N+](=O)[O-])cc2C1=O`, the “cytotoxicity increase” value is -9.27%. `O=C(Cl)c1cccc(C(=O)Cl)c1`: the Potency entry was “inactive”. `CCCCCCCCCCCCCC[P+](CCCC)(CCCC)CCCC`: the Potency was 24.4 µM (active) and 19.5 µM (active).

On to `CCC(CO)(CO)COCC(CC)(CO)CO`, for which the “cytotoxicity increase” value was -4.41%. Consider `Nc1cc(S(=O)(=O)O)cc2cc(S(=O)(=O)O)cc(O)c12`, for which the Potency entry is “inactive”. As for `O=C(O)Cn1cnnn1`, the “cytotoxicity increase” value is -10.1% [at 35.3 µM]. In the case of `Oc1ccc(Cl)cc1Cc1cc(Cl)ccc1O`, the Potency entry was “inactive”. Consider `c1cnc2cc3c(cc2n1)C1CNCC3C1`, for which the “cytotoxicity increase” value was -0.106% [at 35.3 µM]. As to `C=C(C)C(=O)O`, the Potency result was “inactive”. The same measure, in the same setting: with `CCN(CC)CCOc1ccc(/C(=C(\Cl)c2ccccc2)c2ccccc2)cc1` the figure was 35.4 µM (active) and 21.3 µM (active). As to `NCCCCCC(=O)O`, the “cytotoxicity increase” value is -18.2% [at 35.3 µM]. Turning to `CC(C)CCOC(=O)c1ccc(N(C)C)cc1`, the “cytotoxicity increase” value was 3% [at 35.3 µM]. Consider `CCN(CC)c1ccc2c(C)cc(=O)oc2c1`, for which the Potency entry was “inactive”.
